HCV inhibitor = blocks hepatitis C virus | Potency, µM (top dose mostly 41.8 µM), for the others: top-dose activity change, negative = inhibition, hits mostly inhibitors | 340,000 compounds, 3.4% hits | Huh7.5.1 HCVcc-Cre infection, luciferase reporter, 44 h; also: % is scaled to controls: 0 for no effect and ±100 for the full control effect
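Reporter virus HCVcc-Cre (~0.5 moi) infects cells exposed to compound; seeding density 1,000 cells/well with 4 h settling beforehand. Luminescence, 15 sec read, taken 44 h post-infection following a 15 min RT substrate incubation.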
SARS PLpro yeast = inhibitors of SARS-CoV papain-like protease in yeast | S. cerevisiae expressing SARS-CoV PLpro, growth rescue | Potency, µM (series often up to 32.9 µM), for the others: at the top dose activity, positive = growth rescue, usual class: activators | 330,000 compounds, 0.19% hits | AID 485353; calls by dose curve; also: 0% is about no effect; nearly all actives have a fitted effect of over 55% in size
NS1 inh = influenza NS1 inhibition. Potency, µM (highest dose often 46.1 µM), inactives show top-dose activity, positive = more growth. 270,000 compounds, 0.4% hits. AID 2326; calls by dose curve; also: actives are rising curves; nearly all actives have a fitted effect of over 50% in size
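S. cerevisiae expressing influenza A NS1, grown in glucose, washed, then diluted 1:100 into pH 6.0 -URA galactose medium with 23 nl compound. Growth recovery read as OD600; NS1-free strain serves as control.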
Pf growth 48h = P. falciparum growth inhibition at 48 hours (one generation) | P. falciparum luciferase growth in erythrocytes, 48 h | Potency, µM (top dose mostly 28.7 µM), without a hit: at the top dose activity change, negative = inhibition, most hits filed as inhibitors | 310,000 compounds, 5.9% hits | AID 504832; also: % is scaled to controls: 0 for no effect and ±100 for the full control effect
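First compound was added to culture medium, then infected red cells at 0.1% parasitemia and 2% hematocrit (final). After incubation at 37 C under 5% CO2, luciferase detection reagent was dispensed and light output recorded.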
AMA1-RON2 inh = disrupts binding of P. falciparum AMA1 to RON2. AlphaScreen AMA1-biotinylated RON2 peptide binding. Potency, µM (series often up to 58.2 µM), inactives show top-dose activity change, negative = inhibition, hits mostly inhibitors. 360,000 compounds, 0.2% hits. AID 720542;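 also: 0% = vehicle wells and -100% = peptide control; nearly all actives have a fitted effect of over 45% in size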
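AMA1 (3D7) with his tag at 25 nM final met compounds first, then biotinylated RON2 peptide at 25 nM; detection used donor plus acceptor beads, 10 µg/mL apiece, read by AlphaScreen after 30 min at room temperature.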
Pf growth 96h = P. falciparum growth inhibition at 96 hour, primary screen for plastid delayed-death inhibitors; P. falciparum luciferase reporter growth, 96 h; Potency, µM (doses to about 28.7 µM), inactives show top-dose activity change, negative = inhibition, most hits filed as inhibitors; 320,000 compounds, 6.9% hits; AID 504834; also: % is scaled to controls: 0 for no effect and ±100 for the full control effect
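96 h incubation, 37 C, 5% CO2, of luciferase-reporter P. falciparum-infected RBCs (2% hematocrit, 0.05% parasitemia final) with test compounds; endpoint luminescence.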
* hit, by the source's call; [ ] = dose if it differs, or a comment. This is a sample that favours compounds with a hit; in the whole collection about 12% have one here. Unless noted, calls follow the shape of the dose curve; as a rule, active = well fitted curve in the direction sought with a large enough effect; inconclusive = small, poorly fitted or top-dose-only effect, or another doubt; inactive = no such curve, though single readings can be large; an effect the other way counts as inactive or inconclusive. Potency is read from the fitted curve at half-maximal effect.

CCOC(=O)c1[nH]c2ccc(OC)cc2c1N=CN(C)C was read as HCV inhibitor -7%, SARS PLpro yeast 0%, NS1 inh 8%, Pf growth 48h 7%, AMA1-RON2 inh 16% and Pf growth 96h 0.13µM*.
For O=C(CNc1ccccc1)Nc1cccc2ccccc12 the results were HCV inhibitor 4%, SARS PLpro yeast -1%, NS1 inh 5%, Pf growth 48h -1%, AMA1-RON2 inh -25% and Pf growth 96h inconclusive.
`CC(CSc1nc2ccccc2s1)Cn1c(N2CCCC2)nc2c1c(=O)[nH]c(=O)n2C` (stereo unspecified) gave HCV inhibitor inconclusive, SARS PLpro yeast -1%, NS1 inh -34%, Pf growth 48h 12µM*, AMA1-RON2 inh 0% and Pf growth 96h 10µM*.
`CCc1cc(Cn2nc(-c3ccccc3)cc2C(=O)NCc2cccc(Br)c2)on1` gave HCV inhibitor 3.2µM*, SARS PLpro yeast -33% and AMA1-RON2 inh 8%.
For CCOC(=O)C1=C(Nc2cccc(Cl)c2)OCC1=O the results were HCV inhibitor -3%, SARS PLpro yeast -11%, NS1 inh -50%, Pf growth 48h -26%, AMA1-RON2 inh 0% and Pf growth 96h 9.3µM*.
`CCN(CC)S(=O)(=O)c1cccc(NC(=O)COc2ccc(F)cc2Br)c1` gave HCV inhibitor 11µM*, SARS PLpro yeast -7%, Pf growth 48h -14%, AMA1-RON2 inh 1% and Pf growth 96h inconclusive.
Screening CC(C)NC(=O)c1cc(C2CCCCN2S(=O)(=O)c2ccccc2)on1 (stereo unspecified) returned AMA1-RON2 inh 3%.
`Cc1ccc(S(=O)(=O)NCCC(=O)N2CCN(C/C=C/c3ccccc3)CC2)cc1` gave HCV inhibitor inconclusive, SARS PLpro yeast 2%, Pf growth 48h inconclusive, AMA1-RON2 inh 11% and Pf growth 96h inconclusive.
Screening COc1ccc(CCNC(=O)CN(Cc2ccc(Cl)cc2)S(C)(=O)=O)cc1OC returned HCV inhibitor -5%, SARS PLpro yeast -8%, NS1 inh 9%, Pf growth 48h 0%, AMA1-RON2 inh 0% and Pf growth 96h 15µM*.
Screening CCN1CCN(c2ccc(S(=O)(=O)N3CCCCC3)cc2NC(=O)c2cccc(OC(F)F)c2)CC1 returned HCV inhibitor inconclusive, SARS PLpro yeast -7%, Pf growth 48h inconclusive, AMA1-RON2 inh 3% and Pf growth 96h 10µM*.
Screening CCCCc1c(O)c2cccc3c2n(c1=O)CCC3 returned HCV inhibitor 14% and AMA1-RON2 inh 12%.
`O=C(O)c1ccc(S(=O)(=O)/N=C2\C=C(Nc3ccccc3F)C(=O)c3ccccc32)cc1` gave HCV inhibitor 10µM*, SARS PLpro yeast -33%, NS1 inh -33%, Pf growth 48h 2.6µM*, AMA1-RON2 inh -10% and Pf growth 96h inconclusive.
CCC(=O)N1CCN(c2ccc(NC(=S)NC(=O)c3ccc(OC)c([N+](=O)[O-])c3)cc2)CC1 was read as HCV inhibitor inconclusive, SARS PLpro yeast 0%, NS1 inh 10%, Pf growth 48h -23%, AMA1-RON2 inh 43% and Pf growth 96h inconclusive.
Screening COc1cc(OC)c(CN2CCCN(C)CC2)cc1Br returned HCV inhibitor 7.1µM*, SARS PLpro yeast -1%, NS1 inh -6%, Pf growth 48h -1%, AMA1-RON2 inh 14% and Pf growth 96h inconclusive.
For Cc1cc(OCC(O)CN)ccc1Cl (stereo unspecified) the results were HCV inhibitor -8%, SARS PLpro yeast -1%, Pf growth 48h 24%, AMA1-RON2 inh 13% and Pf growth 96h 0.74µM*.
`CC1C(=O)N2CCCc3cc(NC(=O)COc4ccc(Cl)cc4)cc1c32` (stereo unspecified) gave HCV inhibitor inconclusive, SARS PLpro yeast -6%, Pf growth 48h inconclusive, AMA1-RON2 inh 3% and Pf growth 96h 15µM*.
`CN(c1ccc(C(=O)Nc2ccc(S(=O)(=O)N3CCCC3)cc2)cc1)S(C)(=O)=O` gave HCV inhibitor 5µM*, SARS PLpro yeast 0%, NS1 inh -5%, Pf growth 48h -15%, AMA1-RON2 inh 2% and Pf growth 96h inconclusive.
